The supplement of paper PMC11417369
± gives the standard deviation of the averaged measurements. Over roughly 25,000 sequences, “ln(normalized median fluorescence intensity)” has its median near 8.6; the highest 2% begin near 10. This is one part of a sample in which the highest values are shown more often than they occur.

Tested on: PfAP2-EXP AP2 domain (GST-tagged)
Assay: gcPBM binding intensity (ln(normalized median fluorescence intensity)); higher = stronger DNA binding
Procedure, shortened: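 The highest Masliner-normalised natural-log median intensity across replicate spots of either probe orientation is reported as binding intensity. GST-tagged P. falciparum DNA-binding domains expressed in E. coli were applied for 1 h to an Agilent 4 × 180k array of primer-extended double-stranded 36-bp intergenic genomic probes plus negative controls, and bound protein was detected with Alexa488 anti-GST antibody and scanned at 488 nm.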

Sequence | gcPBM binding intensity (ln)
CATTCTACAATAAAAAGTACATATATATATTATATA [XGTACX_site921] | 8.43 ± 0.34
ATATATATATATATATGTACATATATATTGTTGATC [XGTACX_site8893] | 10.1 ± 0.26
ATTCTAAATAAATGTACACACAAAAATAAATGTATA [CACACA_site1732] | 8.61 ± 0.31
AAATAGAGAAATACAAGTACATATCAAACCAATCTA [XGTACX_site2756] | 8.52 ± 0.42
AATGTATATATATATATATATATATATATTTATTTA [CACACA_negctrl_site113] | 8.43 ± 0.14
CCCCCCGTGTTATATACACACATAATCAAATAAAAT [CACACA_site4111] | 10.9 ± 0.078
AAAAAAAAAAAAAAAACACACAAACATCAAATTACT [CACACA_site6950] | 8.69 ± 0.24
AGTATACTCGGACACACACACACATATATATATATA [CACACA_site5031] | 10.3 ± 0.2
ATATATATATATATATGTACTTATTTATTTATTTAT [XGTACX_site4645] | 10.2 ± 0.51
TTGTTAATGGTACGAACACACATATAAAGATGCATA [CACACA_site2044] | 8.64 ± 0.54
GTTTATATTTAATTTTTTTGTTTTTTTGTGTAATTC [XGTACX_negctrl_site194] | 8.53 ± 0.47
TTTATATGTATTAAGTGTACACATATAATGTATTTT [XGTACX_site16] | 8.71 ± 0.014
TATGTAACCTGTTTTACACACCCCCACCCCCCTCTT [CACACA_site319] | 10.3 ± 0.17
ATTTAAAAAAAAACGGAATTTTTTTTTTTTTTAAAG [XGTACX_negctrl_site91] | 8.06 ± 0.51
ATTTTATTTATATACACACACATATATATATTATAT [CACACA_site822] | 8.77 ± 0.44
CATATTTGCACTTTCACACATAAATATATAACTATA [CACACA_site6016] | 8.91 ± 0.31
TTTTATTTATTTTATTGTACATATATAAAACTATGA [XGTACX_site3476] | 8.57 ± 0.42
TATACATATTTCTATTGTACATAAACTAAATCTTCA [XGTACX_site28] | 8.27 ± 0.49
TTAAAAAAAAAACACACACACATACACATATATATA [CACACA_site3299] | 8.77 ± 0.33
GCATTGATCAAACATACACACATGGTTAATAAAAAT [CACACA_site2085] | 8.72 ± 0.55
TTATTTTTATATTTCACACACATATACTTTTACATA [CACACA_site4097] | 8.8 ± 0.47
CATATGATATTATTTTGTACTTATTACAAATATGAA [XGTACX_site7929] | 8.4 ± 0.42
TTTAAAAATTTGATCAAACACACGTTGCATAAATTA [CACACA_site3945] | 8.87 ± 0.47

Sequence | gcPBM binding intensity (ln)
TTTGTTATGGTTTTCTCACACATATATATATATATA [CACACA_site4617] | 10.4 ± 0.36
TATATATATATATAATGTACATATATATAATATACA [XGTACX_site1552] | 10.1 ± 0.27
TATTTATATTTATATACACACATACATATTTATATT [CACACA_site6535] | 8.41 ± 0.33
CCTAAATAAATGGACACACACATATATATATATATA [CACACA_site1439] | 10.2 ± 0.32
TAAAAGAAATATACATGTACATAAATATATATATAT [XGTACX_site1276] | 9.86 ± 0.2
AGAATAATAAAATGGGTGCAATAGTTTTTTTTTTTT [GTGCAC_site9823] | 8.59 ± 0.13
AAAAACTTAATATTCACACATATATATATATATATA [CACACA_site5240] | 10.2 ± 0.45
AAAAAAAAAAAATATATATATATATATATATATATA [CACACA_negctrl_site1606] | 10.3 ± 0.21
ATATATATATATATATGTACATATATTCGATTATTA [XGTACX_site557] | 10.29 ± 0.049
AATAAATAAATATATTGTACATATATATATATATAT [XGTACX_site8627] | 10.2 ± 0.4
TATATATTAGAAGATAGTACATATATATTTATTAAT [XGTACX_site1011] | 8.53 ± 0.24
ACTAAAAGATATATAATTTCTTTCTTATTTATTTTT [CACACA_negctrl_site842] | 8.1 ± 0.35
TATAAGAATAAAAAGGGTACATAAAATAATAATATA [XGTACX_site2355] | 8.82 ± 0.38
TTGTTTCCTTAATATTCACACACATATATATAATAT [CACACA_site8553] | 8.89 ± 0.48
CCACTGTATGAATGCACACATTCATAGAATTGCTAT [CACACA_site2676] | 8.79 ± 0.28
TCATAAAAAGGAATCTTTAAGATATTTTATAAGCTC [XGTACX_negctrl_site18] | 8.06 ± 0.5
ATTCTATATTTAAATGCATGCACTTTCTATTTTTTT [TGCATGCA_site435] | 10.6 ± 0.52
ACACATATATAAATATGTACATATATATATATACAT [XGTACX_site1595] | 8.61 ± 0.23
TATATATATATATATATACACACTATATAATTCAAA [CACACA_site1023] | 10.2 ± 0.44
TATATATATATATATACACACATATATATATTTTTC [CACACA_site3983] | 10.2 ± 0.26
CTTTTTTTTTTGGGGGTGCATGCAAGACATATATTT [GTGCAC_site9660] | 10.51 ± 0.028
ATATGTTTTTTTTTTTTTTTTTAATTTGTCATAAAT [CACACA_negctrl_site1208] | 8.35 ± 0.49
GTATTCTACAGACACATACACACATATATATATATA [CACACA_site3427] | 10.1 ± 0.22

Sequence | gcPBM binding intensity (ln)
ATCTATGAAAAAGGTACATGCAATAAAGAAACATAT [TGCATGCA_site805] | 9.54 ± 0.45
TTTTTTATTCCATAATATAATATGTTTTGAAATTTG [GTGCAC_negctrl_site440] | 8.27 ± 0.33
TACGAAATCATATGTACACACACATATATATATATA [CACACA_site5216] | 10.1 ± 0.39
TTATAAAAGAAAAAAAAAAAAAAAAAAAAAAAAAAA [CACACA_negctrl_site1006] | 7.89 ± 0.43
ATATTATGTCTACATAAACACACATATATATAAAAA [CACACA_site7976] | 8.62 ± 0.48
CTACATAAAAAAATATGTACATATATATATATATAT [XGTACX_site667] | 10 ± 0.46
AATTATAAAAAAAAAAAAAAAAAAAAAAACTAAATG [CACACA_negctrl_site1379] | 8.11 ± 0.47
GTTGCAATTAACACTAGTACATATAAGTAGTTTATT [XGTACX_site2063] | 8.72 ± 0.18
ACTTTACGAATTAAGAGTACTTATTTAAGGAACACT [XGTACX_site7919] | 8.52 ± 0.37
ATTTAGAAATATATTTGTACATATATATATATATAT [XGTACX_site7129] | 10.2 ± 0.35
CATCCAAAAATATTATGTACTAAATTTGGATGTATT [XGTACX_site3954] | 8.48 ± 0.47
TATATATATATATATTGTACACATACATGTAGTTTT [XGTACX_site4848] | 10.2 ± 0.29
TAATAATAGTAAATATGTACATATATATATATATAG [XGTACX_site4602] | 8.73 ± 0.3
CAATTAAAAAATAATACATGCATATAAATAGATATT [TGCATGCA_site427] | 8.71 ± 0.38
AATATAAAAAGGCACACACACAAAAAAAAAAAAAAA [CACACA_site896] | 8.26 ± 0.49
TACAGACATACATACACACATACATATATATATATA [CACACA_site1940] | 10.1 ± 0.11
TGTTTATGTATCAATTGTACAAAAAAAAAAAAAAAA [XGTACX_site1590] | 8.26 ± 0.46
AAAAAATGCGACATGTGTACACATATATATATATAT [XGTACX_site1679] | 10.4 ± 0.11
TATTTATATAGACACACACACATATATTTATATTTT [CACACA_site7240] | 8.52 ± 0.45
ATTCTACACCCACATACACACATATATATATATATA [CACACA_site3426] | 10.2 ± 0.26
GTTAGCTCGTTCGGAGCACACACATATATATATATA [CACACA_site8595] | 10.1 ± 0.45
GGCATACACAGACACACACACACACCCACATATATA [CACACA_site591] | 8.79 ± 0.4
TTTTTTAAAAATATTATCATCGTAACAAGAAATCGA [CACACA_negctrl_site1111] | 8.45 ± 0.4

Sequence | gcPBM binding intensity (ln)
ATTATTATATAGTGTGCATGCAATATTAATAAAACC [TGCATGCA_site245] | 10.3 ± 0.4
ATATTTTATTATTGTTGTACTTTTTTTTGATTGTTT [XGTACX_site4090] | 8.81 ± 0.42
AAAATAAATATAAAATGTACTTATATATATATATAT [XGTACX_site7803] | 9.97 ± 0.47
AATCAATAAATAAAAACATGCATATATATATATATA [TGCATGCA_site438] | 10.3 ± 0.47
CTATATATATATTTCAGTACATATTAAGAATATATA [XGTACX_site4860] | 8.31 ± 0.38
TATACATATATTATATGTACATATATATATAATATA [XGTACX_site2942] | 8.29 ± 0.28
CTTGAAAGATTTTATTGTACTCATAAGATACATTTC [XGTACX_site3178] | 8.31 ± 0.36
TTTTTTATTAAATATATATAATAATAATAATTTGTA [CACACA_negctrl_site1719] | 7.9 ± 0.37
AATATGTATCCATACACACATACATTTTATTTGCAA [CACACA_site874] | 8.65 ± 0.45
GATATTACGTGTTTGGTATTTTTTGATGTTAATAGG [CACACA_negctrl_site105] | 8.8 ± 0.52
TAAAATGTAATCTGAACACACATATTTTTTTAATAT [CACACA_site1768] | 8.12 ± 0.52
TATAAATATAAATATACACACATATATATATATATA [CACACA_site1678] | 9.99 ± 0.4
ATTATATATAATATAGTGCATGTAAAAAATAAAACA | 9.23 ± 0.33
TATTCATGCATATACACACACATATATTTATATTTT [CACACA_site7786] | 8.77 ± 0.35
GTATATAAGTATATATGTACATATATTTTATATATA [XGTACX_site4745] | 8.42 ± 0.23
TATATATATATATGTGCACACATAATAAAAAAAAAA [CACACA_site3830] | 10.32 ± 0.064
TTTATTTTGACAGATTGTACACTTTATACATGTTTT [XGTACX_site2356] | 8.8 ± 0.44
TATATATATATATATACACACACACTAATAAAAAAA [CACACA_site8426] | 10.2 ± 0.21
GGATAATATATTAGAACACACATATAGATGTAAAAA [CACACA_site6229] | 8.57 ± 0.54
TTGTTCATCTTTTTTTTTTTTTTTTTTTTTTAAATC [CACACA_negctrl_site191] | 8.18 ± 0.62
